Results: ChEMBL document CHEMBL4513141, “CO-ADD screening of NIH (USA) - Clinical Collection” (2021)
Entries with a potency or affinity are not part of this list.

Legend:
[1] = system: Klebsiella pneumoniae; conditions: Concentration 20 uM; ASSAY_TEST Inhibition of Bacterial Growth; detection method Absorption (OD600); MEDIA CAMHB; plate type 384well; NBS; CORNING #3640; time 18 hr
[2] = system: Candida albicans; conditions: 20 µM
[3] = system: Cryptococcus neoformans; conditions: Concentration 20 uM; ASSAY_TEST Inhibition of Fungal Growth; detection method Resazurin; Absorption (OD600-OD570); plate type 384well; NBS; CORNING #3640

| Structure (SMILES) | Inhibition [1] | Inhibition [2] | Inhibition [3] |
| --- | --- | --- | --- |
| N=c1cc(N2CCCCC2)nc(N)n1O | 8.77% | 2.93% | -7.74% |
| Clc1ccc2c(c1)C(N1CCNCC1)=Nc1ccccc1O2 [AMOXAPINE] | 12.52% | 4.28% | -1.42% |
| CCN1CCC[C@H]1CNC(=O)c1cc(S(N)(=O)=O)ccc1OC [LEVOSULPIRIDE] | 18.7% | 2.16% | 2.98% |
| C[C@@H](O)[C@H]1C(=O)N2C(C(=O)O)=C(S[C@@H]3CN[C@H](C(=O)N(C)C)C3)[C@H](C)[C@H]12 [MEROPENEM] | 0.03% | 3.42% | 2.76% |
| NS(=O)(=O)c1cc2c(cc1C(F)(F)F)NC(Cc1ccccc1)NS2(=O)=O (configuration not stated) [BENDROFLUMETHIAZIDE] | 6.67% | 3.76% | -1.07% |
| CC(=O)O[C@]1(C(C)=O)CC[C@H]2[C@@H]3C=C(C)C4=CC(=O)CC[C@]4(C)[C@H]3CC[C@@]21C [MEGESTROL ACETATE] | 7.28% | 5.92% | -0.12% |
| CC(C)[C@H](N)C(=O)OCCOCn1cnc2c(=O)nc(N)[nH]c21.Cl [VALACYCLOVIR HYDROCHLORIDE] | 6.23% | 3.14% | -5.07% |
| CCc1c(C)[nH]c2c1C(=O)C(CN1CCOCC1)CC2.Cl (configuration not stated) [MOLINDONE HYDROCHLORIDE] | -0.12% | 3.99% | 6.64% |
| Cl.O=C(NCC1CCCCN1)c1cc(OCC(F)(F)F)ccc1OCC(F)(F)F (configuration not stated) | 7.49% | 3.33% | -9.22% |
| Cc1cccc(C)c1NC(=O)C1CCCCN1C.Cl (configuration not stated) [MEPIVACAINE HYDROCHLORIDE] | 9.49% | -0.43% | -0.84% |
| CC(C)[C@H]1CC[C@H](C(=O)N[C@H](Cc2ccccc2)C(=O)O)CC1 [NATEGLINIDE] | 12.08% | 4.05% | -0.58% |
| CC(=O)CCCCn1cnc2c1c(=O)n(C)c(=O)n2C [LOMIFYLLINE] | 10.43% | 2.63% | -0.96% |
| CCC(=O)O[C@]1(C(=O)SCF)[C@H](C)C[C@H]2[C@@H]3C[C@H](F)C4=CC(=O)C=C[C@]4(C)[C@@]3(F)[C@@H](O)C[C@@]21C [FLUTICASONE PROPIONATE] | 6.12% | 10.1% | -1.8% |
| CCOC(=O)[C@H](CCc1ccccc1)N[C@H]1CCc2ccccc2N(CC(=O)O)C1=O.Cl [BENAZEPRIL HYDROCHLORIDE] | 6.08% | 3.12% | 0.84% |
| C#C[C@]1(O)CC[C@H]2[C@@H]3CCc4cc(OC)ccc4[C@H]3CC[C@@]21C [MESTRANOL] | 4.28% | 4.15% | -7.53% |
| CCOC(=O)O[C@]1(C(=O)OCCl)CC[C@H]2[C@@H]3CCC4=CC(=O)C=C[C@]4(C)[C@H]3[C@@H](O)C[C@@]21C [LOTEPREDNOL ETABONATE] | 0.28% | 4.45% | 0.62% |
| COc1cc(C[C@@H](CO)[C@H](CO)Cc2ccc(O)c(OC)c2)ccc1O [(+)-SECOISOLARICIRESINOL] | 5.83% | 4.22% | 1.62% |
| Cc1ccc(C)c(OCCCC(C)(C)C(=O)O)c1 [GEMFIBROZIL] | 7.25% | 8.15% | -1.55% |
| Cl.O.O=C(c1ccc(F)cc1)C1CCN(CCn2c(=S)[nH]c3ccccc3c2=O)CC1 | 11.14% | 3.36% | 0.24% |
| Cl.O=C(O)/C=C/c1ccc(Cn2ccnc2)cc1 | 3.67% | 3.2% | -5.32% |
| NNCCc1ccccc1.O=S(=O)(O)O [PHENELZINE SULFATE] | 6.23% | 4.34% | -10.12% |
| CN(C)CCCN1c2ccccc2CCc2ccc(Cl)cc21.Cl [CLOMIPRAMINE HYDROCHLORIDE] | 18.4% | 2.36% | -9.01% |
| COC(=O)[C@H](c1ccccc1Cl)N1CCc2sccc2C1 [CLOPIDOGREL] | 14.99% | 2.18% | -8.15% |
| CCN(CC)C(=O)[C@]1(c2ccccc2)C[C@@H]1CN.Cl [1R,2S-MILNACIPRAN HYDROCHLORIDE] | 12.52% | 0.44% | -10.1% |
| CC1=C(C(=O)O)N2C(=O)[C@@H](NC(=O)[C@H](N)c3ccccc3)[C@H]2SC1.O [CEPHALEXIN] | 2.49% | 2.01% | 4.2% |
| O=C1c2c(O)cc(O)cc2O[C@H](c2ccc(O)c(O)c2)[C@H]1O [(+)-TAXIFOLIN] | 12.56% | 3.72% | -3.68% |
| COc1ccccc1N1CCN(CC(O)COc2cccc3ccccc23)CC1 (configuration not stated) [NAFTOPIDIL] | -0.32% | 2.55% | 1.21% |

| Structure (SMILES) | Inhibition [1] | Inhibition [2] | Inhibition [3] |
| --- | --- | --- | --- |
| O=C(O[C@H]1[C@H](Oc2ccccc2COC(=O)C2(O)C=CCCC2=O)O[C@H](CO)[C@@H](O)[C@@H]1O)c1ccccc1 (some centres not stated) [TREMULACIN] | 9.15% | 3.13% | -9.11% |
| Cl.OC(CCN1CCCC1)(c1ccccc1)C1CCCCC1 (configuration not stated) [PROCYCLIDINE HYDROCHLORIDE] | 8.43% | 4.68% | -10.03% |
| CC(=O)O.CNC(=N)NCCC[C@H](N)C(=O)O [TILARGININE ACETATE] | -3.72% | 2.96% | -3.5% |
| C[n+]1ccccc1/C=N/O.[Cl-] [PRALIDOXIME CHLORIDE] | 15.84% | 0.76% | -2.73% |
| Cc1ncc([N+](=O)[O-])n1CCO [METRONIDAZOLE] | 13.91% | 1.89% | -8.47% |
| CC1(C)O[C@@H]2C[C@H]3[C@@H]4CCC5=CC(=O)C=C[C@]5(C)[C@@]4(F)[C@@H](O)C[C@]3(C)[C@]2(C(=O)CO)O1 [TRIAMCINOLONE ACETONIDE] | 14.59% | 0.96% | -5.82% |
| CCCNCC(O)COc1ccccc1C(=O)CCc1ccccc1 (configuration not stated) [PROPAFENONE] | 6.97% | 0.01% | -5.76% |
| CCC[C@@H]1C[C@@H](C(=O)N[C@@H]([C@H]2O[C@H](SC)[C@H](O)[C@@H](O)[C@H]2O)[C@@H](C)O)N(C)C1.Cl.O [LINCOMYCIN HYDROCHLORIDE] | 17.37% | 4.06% | -3.42% |
| CCOC(=O)OC(C)OC1=C(C(=O)Nc2ccccn2)N(C)S(=O)(=O)c2ccccc21 (configuration not stated) [AMPIROXICAM] | 12.2% | 0.25% | -3.23% |
| Cc1occc(=O)c1O [MALTOL] | 10.28% | 4.42% | -2.15% |
| Br.Br.O=C1CC2(CCCC2)CC(=O)N1CCNCC1COc2ccccc2O1 (configuration not stated) | 12.27% | 3.99% | -1.27% |
| CCCNC(=O)NS(=O)(=O)c1ccc(Cl)cc1 [CHLORPROPAMIDE] | 11.38% | 3.19% | 0% |
| CC#C[C@]1(O)CC[C@H]2[C@@H]3CCC4=CC(=O)CCC4=C3[C@@H](c3ccc(N(C)C)cc3)C[C@@]21C [MIFEPRISTONE] | 3.7% | 3.98% | -10.45% |
| CC(=O)OCC(CCn1cnc2cnc(N)nc21)COC(C)=O [FAMCICLOVIR] | 11.51% | 2.72% | -0.79% |
| C/C=C1/[C@H]2C=C(C)C[C@]1(N)c1ccc(O)nc1C2 | 13.99% | 2.85% | -7.02% |
| CCC(=O)OCC(=O)[C@@]1(OC(=O)CC)[C@@H](C)C[C@H]2[C@@H]3CCC4=CC(=O)C=C[C@]4(C)[C@@]3(Cl)[C@@H](O)C[C@@]21C [BECLOMETHASONE DIPROPIONATE] | 7.24% | 3.12% | 1.67% |
| Cc1cnc(C(=O)NCCc2ccc(S(=O)(=O)NC(=O)NC3CCCCC3)cc2)cn1 [GLIPIZIDE] | 8.44% | 3.06% | -1.88% |
| Cc1ccsc1C(=CCCN1CCC[C@@H](C(=O)O)C1)c1sccc1C.Cl [TIAGABINE HYDROCHLORIDE] | 9.25% | 1.98% | -3.18% |
| OCCN1C[C@H](O)[C@@H](O)[C@H](O)[C@H]1CO [MIGLITOL] | 11.67% | 2.16% | 1.09% |
| Cl.O=C1[C@H]2CCCC[C@H]2C(=O)N1CCCCN1CCN(c2nsc3ccccc23)CC1 | 9.66% | 2.33% | -7.18% |
| CCC1(c2ccccc2)C(=O)NCNC1=O [PRIMIDONE] | 7.75% | 2.22% | 0.81% |
| O=C1Nc2ccc(Cl)cc2[C@@](C#CC2CC2)(C(F)(F)F)O1 [EFAVIRENZ] | -2.99% | 3.86% | -5.8% |
| O=C1C(CC[S+]([O-])c2ccccc2)C(=O)N(c2ccccc2)N1c1ccccc1 (configuration not stated) [SULFINPYRAZONE] | 13.98% | 4.96% | -8.91% |
| CCc1ccc(CCOc2ccc(CC3SC(=O)NC3=O)cc2)nc1.Cl (configuration not stated) [PIOGLITAZONE HYDROCHLORIDE] | 2.41% | 2.58% | -2.27% |
| O=C(O)c1cc(/N=N/c2ccc(S(=O)(=O)Nc3ccccn3)cc2)ccc1O [SULFASALAZINE] | 2.94% | 8.72% | 5.13% |
| CN(C)CCOC(c1ccc(Cl)cc1)c1ccccn1.O=C(O)/C=C\C(=O)O (configuration not stated) [CARBINOXAMINE MALEATE] | 12.89% | 0.99% | 0.28% |
| CC1=C(/C=C/C(C)=C/C=C/C(C)=C/C(=O)O)C(C)(C)CCC1 [TRETINOIN] | 14.57% | 2.93% | -0.54% |
